# Source: PubChem BioAssay (Tox21)
# The source made the active and inactive calls. Calls come from the whole dose curve; as a rule, active = well fitted curve in the direction sought with a large enough effect in the repeat runs; inconclusive = weak or mixed curves; inactive = flat fitted curve, though single readings scatter.
# Experiment: qHTS assay to test for compound auto fluorescence at 535 nm (green) in HEK293 cell free culture (AID 720682)
# Conditions: cell-free medium, green autofluorescence 485/535 nm, active compounds read high; series mostly up to 91.3 µM; activity change: at the top concentration
# Excerpt: U.S. Tox21 Program National Center for Advancing Translational Sciences [NCATS] NIH Chemical Genomics Center [NCGC] U.S. Environmental Protection Agency [EPA] National Institutes of Environmental Health Sciences [NIEHS] National Toxicology Program [NTP] U.S. Food and Drug Administration [FDA] Tox21 Assay Overview: Compound auto fluorescence often interferes with screening of the compound library against various biological targets and signaling pathways. Some of these compounds may have fluorophoric properties. Such properties may interfere with the assay outputs resulting in false positives and/or negatives. To decrease such complications and ensure the compound activities are relevant in terms of biological response, the Tox21 10K compound library was screened for auto fluorescence. From the fluorophores used as reporter signals in our screening assays, the auto fluorescence equivalencies of compounds against three fluorophores have been evaluated: Triamterene, Fluorescein and Rose Bengal sodium for blue, green and red fluorescence, respectively. The fluorescence intensities were measured using Excitation/Emission wavelengths at 405/460nm, 485/535nm and 540/590nm for blue, green and red labels, respectively. This assay includes the green fluorescence data.
# Tox21 Assay Protocol Summary: 5 uL of culture medium (DMEM containing 10% FBS) per well was dispensed into black wall/clear bottom 1536-well plates using a Multidrop Combi Dispenser (ThermoFisher Scientific, Waltham, MA). After 23 nL compound or DMSO vehicle was transferred into assay plate by a pintool work station (Kalypsys, San Diego, CA), fluorescence intensities in the assay plates were measured by an Envision (PerkinElmer, Shelton, CT) plate reader using three labels for measuring blue, green and red fluorescence at […] 460, 535 and 590nm respectively.
# % is set by controls: 0 for no effect and ±100 for the full control effect.
Structure (SMILES),activity change,outcome
Cc1c(N)cccc1N,0.106% [at 95.7 µM] (inactive),
Cc1ncc(CO)c(CN)c1O,-0.0156% [at 46 µM] (inactive),
CN1CCC[C@@H]1Cc1c[nH]c2ccc(CCS(=O)(=O)c3ccccc3)cc12,-0.0453% [at 46 µM] (inactive),
C=CC(C)(O)CC/C=C(\C)CCC=C(C)C (stereo not given),,inactive
N#Cc1ccc(C(c2ccc(C#N)cc2)n2cncn2)cc1,,inactive
CC(C)CCCCCCc1ccc(OCCOCCO)cc1,0.162% [at 95.7 µM] (inactive),
CCOC(=O)C(Br)c1ccccc1 (stereo not given),0.0721% (inactive),
CC(=O)OC(C)OC(C)=O,-0.0018% [at 95.7 µM] (inactive),
Cc1cccc(C)c1NC(=O)CN1CCCCCC1,0.0928% [at 46 µM] (inactive),
CCOC(=O)COc1ccc2c(c1)CC(NCC(O)c1cccc(Cl)c1)CC2 (stereo not given),0.1% (inactive),
CC(C)C(=O)OC/C=C/c1ccccc1,-0.172% (inactive),
CCOc1ccc2nc(N)sc2c1,-0.0058% (inactive),
CC(C)O,,inactive
CN(C)Cc1ccccc1,,inactive
CC(=O)Nc1ccc(C)c(Cl)c1,0.0265% (inactive),
CCCCC(CC)COC(=O)COc1cc(Cl)c(Cl)cc1Cl (stereo not given),-0.0094% (inactive),
CC1(C)C(=O)N(Cl)C(=O)N1Br,0.0055% (inactive),
CCCCCCC,-0.0673% [at 95.7 µM] (inactive),
O=C(CC(=O)C(F)(F)F)c1ccccc1,0.0637% [at 95.7 µM] (inactive),
CCN[C@H]1CN(CCCOC)S(=O)(=O)c2sc(S(N)(=O)=O)cc21,-0.0447% [at 18.6 µM] (inactive),

Structure (SMILES),activity change,outcome
Cc1cc(NS(=O)(=O)c2ccc(N)cc2)nc(C)n1,-0.0112% [at 46 µM] (inactive),
CCN(CCCc1ccccc1)CCCc1ccccc1,0.0298% [at 18.6 µM] (inactive),
CN(C)CC[C@@H](c1ccc(Cl)cc1)c1ccccn1,-0.0554% [at 46 µM] (inactive),
COc1cc(Cl)ccc1Cl,-0.0027% [at 95.7 µM] (inactive),
CC(C)S,0.0043% [at 95.7 µM] (inactive),
COc1ccc2nc(NC(=O)Nc3ccccc3)sc2c1,-0.0643% [at 46 µM] (inactive),
O=C(O)[C@@H]1CSCN1,-0.149% [at 46 µM] (inactive),
Cc1c(C(=O)NCCO)[n+](=O)c2ccccc2n1[O-],-0.0191% [at 46 µM] (inactive),
CCOc1ccc(NC(N)=O)cc1,-0.0004% (inactive),
COc1cc(C)ccc1C(C)C,0.0988% (inactive),
CN(CCCN1c2ccccc2CCc2ccccc21)CC(=O)c1ccc(Cl)cc1,-0.033% [at 46 µM] (inactive),
CCc1nnc(NS(=O)(=O)c2ccc(N)cc2)s1,-0.0573% [at 46 µM] (inactive),
CC(C)NC[C@@H](O)COc1cccc2ccccc12,-0.0874% [at 46 µM] (inactive),
O=C1CCCCC1C1CCCCC1 (stereo not given),-0.258% (inactive),
O=C1CCCCCCCCCCC(=O)OCCO1,-0.0068% (inactive),
NC(Cc1ccc(F)cc1)C(=O)O (stereo not given),0.0132% [at 3.72 µM] (inactive),
CCNCCO,-0.0139% (inactive),
OCCN1CCN(CCO)CC1,0.0115% [at 95.7 µM] (inactive),
CCC/C=C/CO,-0.0722% (inactive),
OCC(CBr)(CBr)CBr,-0.115% (inactive),
